# Compound activity: PubChem BioAssay, National Center for Advancing Translational Sciences (NCATS)
# HTT ATP protect = protects HTT-Q103 PC12 cells, measured by ATP. Potency, µM (highest dose often 56.4 µM), for the others: cytoprotection (ATP increase), usual class: activators. PC12 HTT-Q103 induced, cytoprotection, ATP luminescence, 40 h. 230,000 compounds, 0.14% hits; note: % of control where 0% means no effect; nearly all actives have a fitted effect of over 45% in size
#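 Stable PC12 Q103-GFP cells in serum-supplemented, phenol red-free DMEM; induction by tebufenozide at 100 nM final; compound dose series; cell viability quantified luminescently from ATP.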
# HTT aggregate = mutant huntingtin aggregation inhibition; PC12 HttQ103-GFP aggregates, Acumen cytometry, 40 h; Potency, µM (top dose mostly 46.1 µM), for inactives: at the highest dose activity change, negative = inhibition, hits mostly inhibitors; 220,000 compounds, 1.1% hits; AID 1688; note: % is set by controls: 0 for no effect and ±100 for the full control effect; nearly all actives have a fitted effect of over 60% in size
#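 Using laser scanning cytometry, GFP-positive aggregates were counted after lysis of PC12 cells induced with 100 nM tebufenozide to express HTT exon 1 Q103–GFP. Compounds were tested in titration.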
# Epigenetic reg = epigenetic control regulation, reporter derepression | murine LDR cells, GFP reporter derepression, 30 h | Potency, µM (highest dose often 53.9 µM), inactives show at the top dose GFP activation, actives largely listed as activators | 280,000 compounds, 0.2% hits | AID 1865; note: % of control where 0% means no effect; nearly all actives have a fitted effect of over 60% in size
#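 Murine LDR cells carrying a silenced, genomically integrated CMV-driven GFP reporter were exposed to compound for 30 hours at 37 C. After PBS washes, GFP-positive cells (20–120 um objects) were counted by laser-scanning microplate cytometry.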
# PTAP TSG101 blk = blocks PTAP/TSG101 interaction to inhibit HIV-1 budding. Fluorescence polarization, FITC-PTAP peptide / Tsg101 binding. 340,000 tested, under 10 active. Potency, µM (highest dose often 115 µM), without a hit: at the highest dose activity change, negative = inhibition, hits mostly inhibitors. Q99816. AID 493005; active = well fitted inhibition curve with a large enough effect in the main read-out, with a control signal flat, not every such curve was filed as active; inconclusive = small, poorly fitted or top-dose-only effect, or effect the other way, or a change in a side signal; inactive = no such curve, though single readings can be large or run the other way; note: % of control where 0% means no effect
# Target sequence (Q99816 whole entry, looked up): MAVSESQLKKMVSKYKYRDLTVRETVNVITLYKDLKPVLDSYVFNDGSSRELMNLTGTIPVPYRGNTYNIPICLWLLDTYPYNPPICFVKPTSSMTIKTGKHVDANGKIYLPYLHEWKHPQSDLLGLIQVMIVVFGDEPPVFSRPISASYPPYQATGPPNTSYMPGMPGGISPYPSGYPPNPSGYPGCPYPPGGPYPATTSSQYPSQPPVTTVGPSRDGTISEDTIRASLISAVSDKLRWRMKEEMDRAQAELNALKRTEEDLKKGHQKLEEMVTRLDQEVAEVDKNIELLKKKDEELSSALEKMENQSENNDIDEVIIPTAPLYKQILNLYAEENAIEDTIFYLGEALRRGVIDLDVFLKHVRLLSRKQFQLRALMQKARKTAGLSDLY
#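 Compounds were pin-transferred onto Tsg101 binding domain (10 uM final) in HEPES pH 7.5 buffer, then FITC-PTAP peptide was added at 50 nM final. After 20 min at RT, polarization reported peptide displacement across a qHTS concentration series.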
# PINK1 expr mod = changes PINK1 expression | PINK1 immunofluorescence, high-content cytometry, 24 h | Potency, µM (doses to about 76.6 µM), for the others: top-dose activation (PINK1 increase), most hits filed as activators | 410,000 compounds, 0.2% hits | AID 624263; active = well fitted activation curve with a large enough effect; inconclusive = small, poorly fitted or top-dose-only effect; cell line not stated here; note: % of control where 0% means no effect; nearly all actives have a fitted effect of over 65% in size
#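 Cells are seeded, rested 12 hours, then given compound at five concentrations or DMSO for 24 hours. After fixation, blocking and antibody staining, PINK1 amount and mitochondrial localization are scored; CCCP serves as control.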
# Apoferritin bind = binds horse apoferritin like a general anesthetic. 350,000 compounds, 0.074% hits. apoferritin/1-aminoanthracene competitive binding, fluorescence. P02791. Potency, µM (top dose mostly 77.5 µM), without a hit: at the top dose activity change, negative = displacement, hits mostly inhibitors. AID 485281; note: % is set by controls: 0 for no effect and ±100 for the full control effect; nearly all actives have a fitted effect of over 20% in size
# Target sequence (P02791 2-175 limits assumed): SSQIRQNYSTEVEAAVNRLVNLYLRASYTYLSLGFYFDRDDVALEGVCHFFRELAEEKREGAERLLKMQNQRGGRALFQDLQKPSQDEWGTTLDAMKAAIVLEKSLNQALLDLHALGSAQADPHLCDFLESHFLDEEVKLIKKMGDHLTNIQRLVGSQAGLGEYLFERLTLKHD
#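 In PBS, apoferritin at 10 uM is loaded with 1-AMA from a 50% saturated solution. After 10 min of compound exposure at ambient temperature, reduced 535 nm fluorescence indicates probe displacement.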
# Numbers without * were called inactive; ? = inconclusive; / = not tested or not shown; ! = not confirmed by another sample; [ ] = remark or other dose. This is one part of a sample in which hits are shown more often than they occur. Unless noted, calls come from the whole dose curve; as a rule, active = well fitted curve in the direction sought with a large enough effect; inconclusive = small, poorly fitted or top-dose-only effect, or another doubt; inactive = no such curve, though single readings can be large; an effect the other way counts as inactive or inconclusive. Potency is the fitted concentration of half-maximal effect.
SMILES,HTT ATP protect,HTT aggregate,Epigenetic reg,PTAP TSG101 blk,PINK1 expr mod,Apoferritin bind
COc1cc(NC(C)CCCN)c2ncccc2c1 (centres undefined),16%,/,-1%,-1%,2%,-3%
COc1ccc(NC(=O)c2ccccc2OCC(=O)Nc2ccc(Br)cc2)cc1,/,/,/,/,0%,/
Cc1ncc2c(c1CNS(=O)(=O)c1cccs1)CCN(C(=O)/C=C/c1cc(F)cc(F)c1)C2,/,/,/,/,0%,/
CCOc1ccc(NC(=O)CSc2cn(CC(=O)N3CCOCC3)c3ccccc23)cc1,/,/,1%,/,0%,-11%
Cc1cc(SCn2nnc3ccccc3c2=O)nc2ccccc12,-3%[10 µM],19%,-1%,-1%,1%,4%
CCc1c(C)nc2ncnn2c1Nc1ccc(C#N)c(Cl)c1,-3%,13µM*,1%,-5%,14%[38.3 µM],-9%
CC(C)CN(C(=O)COC(=O)c1ccc([N+](=O)[O-])s1)c1c(N)n(Cc2ccccc2)c(=O)[nH]c1=O,/,/,/,0%,40µM*,/
Cc1nn2c(NCc3ccccn3)c3c(nc2c1-c1ccccc1)CCC3,-41%[10 µM],-29%[9.22 µM],22µM*,-7%,4%,-7%
Cc1ccc(-c2c3c(nc4sc(C(N)=O)c(N)c24)CCC3)cc1,-2%,10µM*,1%,-2%,-1%,-16%
Cc1ccc(-c2cc(C(F)F)n3ncc(C(=O)N4CCCc5ccccc54)c3n2)cc1,-2%[10 µM],-14%,0%,0%,10%,-7%
CC1CCCN(C(=O)COc2ccc(Nc3ccccc3)cc2)C1 (centres undefined),-36%,-5%,-2%,0%,0%,18µM*
O=C(Nc1ccc(Cl)cc1)Nc1ccc(N2CCCC2)c(S(=O)(=O)Nc2ccccc2Cl)c1,1%[10 µM],?,1%,0%,2.8µM*,0%
COc1cccc(/C=N/Nc2nccnc2Cl)c1O,-86%[10 µM],1.3µM*,1%,-13%,-2%,58%
COc1ccc(C(=O)COC(=O)CNS(=O)(=O)c2ccc(C)cc2)cc1,2%[10 µM],25µM*,2%,-2%,-2%,?
CCOC(=O)c1c(NS(=O)(=O)c2cccc(OC)c2)sc2c1CCC2,14µM*,-6%,1%,/,-2%[38.3 µM],-2%
Cc1ccc(-c2cc(C(=O)NCCCN3CCOCC3)no2)cc1,-32%,3.2µM*,-1%,-2%,-1%[38.3 µM],-10%
CCc1ccc(Nc2cc(=O)n(C3CCCCC3)c(=O)[nH]2)cc1,-34%,-31%,1%,0%,28µM*,-5%
Cc1ccc(Sc2c(C)nn(C(=O)COc3ccccc3Br)c2C)cc1,/,/,-4%,/,2%,6.3µM*
O=C(NCc1ccncc1)c1cnn(-c2ncc3c(n2)-c2ccccc2CC3)c1C1CC1,/,/,/,/,1%,/
COc1ccc2c(c1)[nH]c1c(N3CCN(Cc4ccc5c(c4)OCO5)CC3)ncnc12,-100%,8.9µM*,-2%,-1%,9%,-1%
O=C(c1cc2sccc2n1Cc1ccccc1)N1CCN(c2nc3ccccc3s2)CC1,-34%,7.9µM*,0%,-4%,-1%,-4%
Cn1c(=O)c2cc(S(=O)(=O)N3CCOCC3)ccc2n(C)c1=O,16µM*,-17%,-1%,-8%,5%[38.3 µM],0%
COc1ccc2c(c1)OC(C)CN(CCNC(=O)c1cc3cc(F)ccc3[nH]1)C2 (centres undefined),/,/,/,/,-1%,/
CCCNCc1cc(Br)ccc1OCC(=O)NCCc1ccccc1,/,-10%,-3%,0%,2%,-9%
Cc1nnsc1C(=O)NCC1Cc2cccc(-c3ncccn3)c2O1 (centres undefined),/,/,/,/,0%,/
SMILES,HTT ATP protect,HTT aggregate,Epigenetic reg,PTAP TSG101 blk,PINK1 expr mod,Apoferritin bind
CCOc1cc2sc(N3CCC(C(=O)Nc4ccccc4Cl)CC3)nc2cc1Br,/,/,0%,/,0%,-9%
Cn1c(CCCOc2ccc(Cl)cc2Cl)nnc1SCC(=O)Nc1nccs1,-2%[10 µM],-9%,-1%,-5%,13µM*,-5%
O=Nc1c(-c2c(O)[nH]c3ccccc23)[nH]c2ccccc12,1.3µM*!,/,0%,/,/,/
COc1ccc(CN2CCC3(CC2)c2ccccc2[C@@H](NC(=O)c2ccsc2)[C@@H]3OC)cc1O,/,/,/,/,0%,/
CCN1/C(=C/C=C/c2oc3ccc(-c4ccccc4)cc3[n+]2CC)Oc2ccc(-c3ccccc3)cc21,-94%[10 µM],0.35µM*,83%,?,?,?
O=C(c1nnsc1S(=O)c1ccc(Cl)cc1)N1CCOCC1 (centres undefined),-153%,11µM*,0%,-2%,-1%,-1%
C[C@@H]1CN(Cc2ccc3c(c2)CN(Cc2cccn2-c2cccnc2)CCO3)C[C@H](C)O1,/,/,/,/,-1%,/
CCc1ccc(-c2csc(-c3cc4cc(Br)ccc4oc3=O)n2)cc1,/,/,17%,/,0%,-6%
Cc1ccc([N+](=O)[O-])cc1N/C=C1\CCCCC1=O,-73%,?,3.5µM*,-10%,7%,-11%
CCCOc1ccc(C(=O)NNC(=S)NC(=O)c2cc(-c3ccc(Cl)cc3)nc3ccccc23)cc1,-15%,-28%,-1%,-5%,-1%,-16%
Cc1ccc(NC(=O)C2=C(c3ccccc3)S(=O)(=O)CCS2(=O)=O)cc1,-133%,5µM*,?,1%,-1%,-5%
Cc1ccc(-c2noc(-c3ccccc3NC(=O)c3ccccc3)n2)cc1,/,/,13%,/,2%,-19%
COC(=O)c1cccc(S(=O)(=O)N(Cc2ccco2)Cc2cc3ccc(OC)cc3[nH]c2=O)c1,-22%,5%,-6%,-5%,14µM*,-17%
C=CCn1c(CNc2ccccc2)nnc1SCC(=O)N/N=C/c1ccccc1O,-49%,18µM*,-3%,-1%,0%,-16%
C=CCn1c(-c2ccc(OC)cc2)nc2ccccc21,-28%[10 µM],11µM*,8%,-2%,3%,?
Cc1ccc2c(c1)C(c1ccc(F)cc1)N(C(=O)COc1ccc(Cl)cc1Cl)CC(=O)N2 (centres undefined),/,/,0%,/,-2%,0%
CCSc1ncc(Cl)c(C(=O)Nc2sc3c(c2C(=O)NC)CCCC3)n1,/,/,7.1µM*,/,1%,-1%
CCS(=O)(=O)N1CCC(C(=O)NCCc2ccc(OC)c(OC)c2)CC1,-29%,14%,2%,-2%,10µM*,-3%
C[C@@H](c1ccccc1)N1C(=O)[C@@H]2[C@H]3C(=CC[C@H]2C1=O)C(=O)[C@H]1O[C@H]1[C@H]3O,-4%[10 µM],/,1%[10.1 µM],/,/,-9%[15.3 µM]
N=c1n(CC(=O)c2ccc([N+](=O)[O-])cc2)c2ccccc2n1Cc1ccc(Cl)cc1,-18%[10 µM],-8%,16µM*,18%,-3%,0%
